From ChEMBL document CHEMBL4513149, “CO-ADD screening of MMV (CH) - MMV compounds” (2021)
Potency and affinity values are given separately.

Experiments:
Staphylococcus aureus = details: Concentration 20 uM; ASSAY_TEST Inhibition of Bacterial Growth; detection method Absorption (OD600); MEDIA CAMHB; plate type 384well; NBS; CORNING #3640; time 18 hr
Escherichia coli = details: Concentration 20 uM; ASSAY_TEST Inhibition of Bacterial Growth; detection method Absorption (OD600); MEDIA CAMHB; plate type 384well; NBS; CORNING #3640; time 18 hr

SMILES | Inhibition (Staphylococcus aureus) [%] | Inhibition (Escherichia coli) [%]
Cl.Cl.Cl.NS(=O)(=O)c1cncc(-c2ccc3nccc(-c4cn[nH]c4)c3n2)c1 | 9.83 | 6.62
COC(=O)c1c(NC(=O)c2c(F)c(F)c(F)c(F)c2F)sc2c1CCCCC2 | 13.36 | 6.57
CC(C)n1ncc2c(C(=O)NCC(c3cccs3)N3CCOCC3)cc(-c3ccccc3)nc21 (configuration not stated) | 11.85 | 3.42
NS(=O)(=O)c1cccc(-c2ccc3ncc(N4CCOCC4)nc3c2)c1 | 16.94 | 14.17
Cl.O=C(Nc1ccc(N2CCNCC2)nc1)c1oc(-c2ccccc2)nc1C(F)(F)F | 15.48 | 0.64
Nc1ncnc2c1c(-c1cnc3ccccc3c1)nn2CC1CCNCC1 | 3.94 | -4.76
Nc1nccc2ccc(Oc3ccncc3)cc12 | 12.81 | 7.44
CCCNC(=O)N1CCC2(CC1)CC(=O)c1cc(C)ccc1O2 | 20.33 | 10.17
C[C@H](C(N)=O)N1CCCC[C@@H]1c1ccc(OCc2cccc(F)c2)cc1 | 12.73 | 2.14
CS(=O)(=O)Cc1nc2ccccc2oc1=O | 30.23 | 5.17
CCn1cnc2c(Nc3cc(F)cc(F)c3)nc(C#N)nc21 | 36.21 | 12.2
CCN(CC)CCCN1CCN(C(=O)c2cccc(-c3noc(C(F)(F)F)n3)c2)CC1 | -0.71 | -1.62
Cc1cc2ccccc2n1CC(=O)N1CC(C(=O)N2CCCCC2)Oc2ccccc21 (configuration not stated) | 16.51 | 10.52
Nc1ccc(C(=O)Nc2ccc(-c3nc4ccccc4o3)cc2)cc1 | 11.63 | 11.29
OCc1ccc(-c2cncc(Nc3cccc(Cl)c3)c2)cc1 | 14.66 | 10.9
Brc1c(-c2ccc3c(c2)OCO3)nc2ncccn12 | 14.85 | 5.08
CNc1nnc(Sc2cnn(-c3ccccc3)c(=O)c2Cl)s1 | 17.43 | -7.26
O=C(Nc1ccc(F)c(-c2nc3cc(-c4ccccc4)cnc3[nH]2)c1)N1CCCC1 | 13.16 | -0.3
O=C(NCCc1ccn(-c2ccccc2)n1)C1CCCCC1 | 6.55 | 2.39
O=C(N[C@H](Cc1ccccc1)C(=O)Nc1ccccc1N1CCOCC1)c1cccs1 | 14.16 | 8.05
CC(C)(C)n1nc(Cc2ccc(F)c(Cl)c2)c2c(N)ncnc21 | 12.68 | 11.38
O=C(NC1CCN(c2ccnc3ccccc23)C1)c1cccc(C(F)(F)F)c1 (configuration not stated) | 10.7 | 9.38
COc1ccc(-c2onc(C(F)(F)F)c2-c2ccc(Cl)cc2)c(O)c1 | 22.97 | 5.79
COc1ccc(-c2nc(-c3cccc(NC(=O)Cc4ccc(F)cc4)c3)no2)cc1OC | 22.17 | 8.52
CNc1cc(C)nc(C2CN(C(=O)c3n[nH]c4ccccc34)CCO2)c1 (configuration not stated) | 17.74 | 10.11
COc1ccc(-c2cc(NC(=O)c3ccc(F)cc3Cl)ccc2OC)cc1 | 17.79 | 8.24

SMILES | Inhibition (Staphylococcus aureus) [%] | Inhibition (Escherichia coli) [%]
Cc1cccc(Cn2ccc(NC(=O)c3ccc4c(c3)OCO4)n2)c1 | 18.14 | 6.79
CNC(=O)c1nn(C)c2c1C(C)(C)Cc1cnc(Nc3ccc(N4CCN(C)CC4)cc3)nc1-2 [MILCICLIB] | 15.75 | 10.4
CS(=O)(=O)c1ccc(C(=O)N(CC2CCCO2)c2nc3ccccc3s2)cc1[N+](=O)[O-] (configuration not stated) | 17.15 | 7.54
O=C(C1CCCCC1)N1CC(=O)N2CCc3ccccc3C2C1 (configuration not stated) [PRAZIQUANTEL] | 18.11 | 6.83
CCOc1ccc(-c2nc(NC(=O)CS(=O)(=O)c3ccccc3)sc2C)cc1 | 3.82 | -0.36
CC1CCCCN1C(=O)NCCc1coc(-c2ccc(F)cc2)n1 (configuration not stated) | 23.75 | 7.62
Cc1ccccc1C(=O)N1N=C(Nc2ccccc2)SC1(C)C | 8.67 | 8.51
Cc1cc(C(=O)Nc2ccc(-c3ccccc3)cc2)no1 | 16.2 | 12.13
O=C(NC1=NCCS1)c1sc2cc(F)ccc2c1Cl | 2.69 | -4.46
N#Cc1ccc(-c2cnc(N)c(-c3ccc(C(N)=O)cc3)n2)cc1 | 16.7 | 7.7
Cc1cc(NC(=O)c2ccc(S(=O)(=O)N(Cc3ccccc3)C(C)C)cc2)no1 | 10.98 | 6.09
CC1COC2(CCN(c3nc(=O)c4cc(C(F)(F)F)cc([N+](=O)[O-])c4s3)CC2)O1 (configuration not stated) | 16.17 | 4.14
Clc1cccc(CO[C@H]2CCc3ccccc3[C@@H]2n2ccnn2)c1 | -0.96 | 7.53
Cc1c[nH]c(CCNC(=O)c2cc(-c3ccc(Cl)cc3)cs2)n1 | 25.33 | 10.78
CC1=NN(c2nc3ccccc3s2)C(=O)C1Cc1cccc2ccccc12 (configuration not stated) | 69.16 | 0.69
OC[C@H]1O[C@@H](n2c3ccc(Cl)cc3c3c(-c4cc5ccccc5o4)ncnc32)C(O)[C@H]1O (some centres not stated) | 9.2 | 8.79
O=C(Nc1ccnc(-c2cccnc2)n1)c1cc(C(F)(F)F)cc(C(F)(F)F)c1 | 15.63 | 6.19
COc1ccc(C2=NCCN2)cc1-c1cn(-c2cccc(C3=NCCN3)c2)nn1.O=C(O)C(F)(F)F.O=C(O)C(F)(F)F | 20.97 | 10.7
COc1ccc(-c2nn(C(C)C)c3ncnc(N)c23)cc1OC | 14.97 | -0.52
COc1ccc(N(CCc2cccc(C)n2)C(C)=O)cc1 | 18.62 | 6.06
Cc1ccc2cc(C3NC(=O)c4ccccc4N3)c(Cl)nc2c1 (configuration not stated) | 11.87 | 10.17
CCc1nc2ccccc2n1CC(O)COc1cc(C)ccc1Cl (configuration not stated) | 11.53 | 4.16
O=C(NC1CC1)c1ccc(N2CCOc3ccc(Cl)cc32)s1 | 18.01 | 8.85
N=C(N)c1ccc(-c2cc(-c3ccccc3)on2)cc1 | 23.63 | 12.9
Cl.c1ccc(Oc2ccc(-c3cc(N4CCNCC4)[nH]n3)cc2)cc1 | 14.57 | 9.1
Nc1cccnc1Nc1ccc(Cl)cc1 | 2.93 | -1.63

SMILES | Inhibition (Staphylococcus aureus) [%] | Inhibition (Escherichia coli) [%]
COC(=O)C1=C(C)NC(C)=C(C(=O)OC(C)C)C1c1cccc2nonc12 (configuration not stated) [ISRADIPINE] | 3.78 | -1.04
CCc1ccc(C(NCc2nc(N)nc(N(C)C)n2)C(C)C)cc1 (configuration not stated) | 6.21 | 7.08
CC(C)(C)c1ccc(N[C@@H]2CCCC[C@H]2NC(=O)c2ccco2)cc1 | 7.06 | 10.16
O=C1Nc2ccc(Br)cc2C12NCCc1c2[nH]c2ccccc12 (configuration not stated) | 8.87 | 4.53
CC(C)(C)OC(=O)N1CCN(c2nccc(-c3ccc(-c4ccc(Cl)cc4)s3)n2)CC1 | 15.85 | 9.45
O=C(NCc1nnc2n1CCCCC2)c1ccc(-c2ccc(F)cc2)o1 | 15.64 | 7.05
CN1CCCC1CCO[C@](C)(c1ccccc1)c1ccc(Cl)cc1.O=C(O)/C=C/C(=O)O (some centres not stated) | 18.42 | 10.75
CC1CS(=O)(=O)CCN1/N=C/c1ccc([N+](=O)[O-])o1 (configuration not stated) [NIFURTIMOX] | 33.42 | 6
c1ccc(Oc2ccc(-c3cc(N4CCOCC4)[nH]n3)cc2)cc1 | 17.8 | 4.28
CCCCc1ccc(NC(=O)Nc2ccc(O[C@H]3CCCC[C@@H]3N(C)c3ccccc3)c(F)c2)cc1 | 12.12 | 9.29
Nc1nc(N)c2c3c(sc2n1)CN(Cc1ccccc1)CC3 | 15.72 | 6.81
CC1CC1C(=O)NC1CCN(CC2(c3ccccc3)CCCCC2)CC1 (configuration not stated) | 14.54 | 6.55
CC(=O)N(CCN(C(=O)c1ccc(F)cc1)c1ccccc1)c1ccccc1 | 12.64 | 5.32
COc1ccc(-c2nnc3ccc(-c4cccc(C(C)C)c4)cn23)cc1OC | 5.54 | 12.18
Cc1cccc(NC(=O)c2cc(S(=O)(=O)N(C)c3ccc(F)cc3)ccc2Cl)n1 | 12.32 | 7.88
Cc1ccc(Oc2ccc(NC(=O)CNc3ccccc3N3CCCC3=O)cc2)cc1 | 5.88 | 6.72
O=C(Nc1c(O)cccc1-c1nc2c(C(=O)O)cccc2o1)c1cc(-c2ccccc2)on1 | 0.11 | -12.15
Nc1ncnc2[nH]nc(Cc3cccc4ccccc34)c12 | 12.91 | 7.05
COc1ccc(S(=O)(=O)Nc2ccc(CN3CCN(C(=O)c4cccc(C#N)c4)CC3)cc2)cc1 | 1.42 | -0.19
Cc1ccc(NC(=O)c2nc[nH]c2C(=O)Nc2nc3ccccc3[nH]2)c(C)c1 | 23.22 | 12.12
CC(C)(C)CN1C(=O)C(c2ccccc2)(c2ccccc2)N=C1N | 17.09 | 4.18
c1ccc(Oc2ccc(-c3cc(C4CCOCC4)[nH]n3)cc2)cc1 | 24.63 | 11.25
CC(=O)N1CCc2cc3nc(C)cc(C)c3cc21 | 14.4 | 5.79
CS(=O)(=O)c1cccc(-c2cnc3[nH]cc(-c4ccc(CCC(=O)O)cc4)c3c2)c1 | 21.11 | 7.22
